An excerpt weighted towards active compounds, which were near 7.4% of everything screened.
Rab9 promoter act – Rab9 promoter activation; 320,000 tested, 2.8% active; Potency, µM (doses to about 9.22 µM), inactives show at the highest dose activation, negative = inhibition, actives largely listed as activators; Huh7 Rab9 promoter-luciferase reporter, luminescence, 24 h; note: % of control where 0% means no effect; nearly all actives have a fitted effect of over 60% in size
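Stable Rab9-luc Huh7, 1500 cells/well, 2 h settle; cmpd in DMSO, 24 h, 37 °C/5% CO2; luciferase reagent 10 min RT; luminescence.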
ELG1 genotoxic – genotoxicity induction in ELG1-luciferase HEK293T cells; HEK293T ELG1-luciferase reporter, luminescence, 16 h; Potency, µM (series often up to 46 µM), without a hit: at the top dose activity change, positive = activation, actives largely listed as activators; 330,000 tested, 1.3% active; note: % of control where 0% means no effect; nearly all actives have a fitted effect of over 60% in size
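Quantitative HTS format in 1536-well plates. HEK293T ELG1-luciferase reporter cells receive test compound and are incubated 16 hr at 37 °C, 5% CO2; ONE-Glo added, 30 min room temperature, then luminescence read.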
FLuc modulator – counter-screen for miR-21 project: firefly luciferase inhibitors or activators | P08659 | purified FLuc, Km substrates, luminescence inhibition | Potency, µM (top dose mostly 57.5 µM), inactives show top-dose activity change, negative = inhibition, actives largely listed as inhibitors | 360,000 tested, 6.9% active | AID 588342;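 note: plate controls were vehicle for no effect and reference inhibitor for full effect; nearly all actives have a fitted effect of over 55% in size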
Target sequence (P08659 whole entry, looked up): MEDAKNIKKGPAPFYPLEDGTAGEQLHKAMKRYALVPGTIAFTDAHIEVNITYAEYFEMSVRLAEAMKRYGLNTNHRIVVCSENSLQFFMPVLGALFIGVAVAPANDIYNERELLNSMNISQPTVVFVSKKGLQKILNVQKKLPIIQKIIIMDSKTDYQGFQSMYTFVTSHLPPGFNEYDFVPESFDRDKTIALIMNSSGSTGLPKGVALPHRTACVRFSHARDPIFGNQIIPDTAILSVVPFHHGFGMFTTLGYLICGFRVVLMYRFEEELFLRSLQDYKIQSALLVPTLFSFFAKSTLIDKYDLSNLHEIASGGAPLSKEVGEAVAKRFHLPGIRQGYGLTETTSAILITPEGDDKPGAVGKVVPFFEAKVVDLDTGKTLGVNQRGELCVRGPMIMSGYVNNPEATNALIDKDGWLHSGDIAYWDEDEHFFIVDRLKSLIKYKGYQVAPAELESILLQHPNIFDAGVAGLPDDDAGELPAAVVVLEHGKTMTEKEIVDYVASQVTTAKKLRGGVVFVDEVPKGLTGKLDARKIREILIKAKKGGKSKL
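Biochemical qHTS of compounds, final roughly 60 µM downward over six points, against 10 nM purified firefly luciferase using Km concentrations of substrates (10 uM D-luciferin, 10 uM ATP) in Tris acetate pH 7.5 buffer; luminescence output.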
SMN2 splice up – increases expression of the SMN2 splice variant. HEK293 SMN2-luciferase splicing reporter, luminescence, 30-36 h. Potency, µM (doses to about 46.1 µM), without a hit: at the highest dose activity change, positive = activation, most hits filed as activators. 210,000 tested, 2.8% active; note: % of control where 0% means no effect; nearly all actives have a fitted effect of over 55% in size
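HEK293 cells carry an SMN2 minigene-luciferase reporter in which exon 7 inclusion puts luciferase in frame. Cells were seeded at 2000 cells/well, attached for 10-12 hours, then exposed to compounds for 30-36 hours at 37C before ONE-Glo luminescence.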
NPC1 promoter act – activators of NPC1 promoter; Huh7 NPC1 promoter luciferase reporter, 24 h; Potency, µM (top dose mostly 9.22 µM), for inactives: at the top dose activation, most hits filed as activators; 320,000 tested, 2.4% active; AID 485313; note: % of control where 0% means no effect; nearly all actives have a fitted effect of over 60% in size
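Luminescence read-out of NPC1 promoter-driven luciferase in stably transfected Huh7 cells; compounds delivered in DMSO and left 24 h at 37C, 5% CO2, qHTS titration format.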
* marks the source's active call; other numbers are inactive results; ? = inconclusive; nt = no result shown; [ ] = dose if it differs, or a comment. Calls come from the whole dose curve; as a rule, active = well fitted curve in the direction sought with a large enough effect; inconclusive = small, poorly fitted or top-dose-only effect, or another doubt; inactive = no such curve, though single readings can be large; an effect the other way counts as inactive or inconclusive. Potency is the fitted concentration of half-maximal effect.

SMILES | Rab9 promoter act | ELG1 genotoxic | FLuc modulator | SMN2 splice up | NPC1 promoter act
Cc1cc(C(=O)CN2C(=O)c3ccccc3S2(=O)=O)c(C)n1-c1ccccc1 | -11.1% | -26.7% | 2.13µM* | -15.5% | -13.5%
Cc1cccc(C(=O)Nc2ccccc2C(=O)OCC(=O)Nc2ccc(C#N)cc2)c1 | 12.8% | ? | ? | 15.8µM* | 11.0%
CC(C)C(NS(=O)(=O)c1cccc(C(F)(F)F)c1)C(=O)N1CCc2ccccc2C1 (stereo not given) | 0.3% | -8.1% | 1.4% | nt | -0.6%
Cc1nc(CC(=O)NNS(=O)(=O)c2cccc(Cl)c2Cl)cs1 | nt | 0.3% | nt | nt | nt
CCN(CC(=O)Nc1c(F)cccc1F)C(=O)/C=C/c1ccc(OCC#N)c(OC)c1 | -6.2% | 1.0% | 5.9% | nt | 0.0%
CC1(C)Cc2c(cnn2-c2ccc(F)cc2)C(NC(=O)CCC(F)(F)F)C1 (stereo not given) | 3.0% | 4.7% | 6.8% | nt | -4.7%
Cn1cnnc1SCC(=O)c1ccc2c(c1)CCCC2 | 23.5% | ? | 19µM* | 4.9% | 14.5%
O=C(CCN1C(=O)/C(=C/c2ccco2)SC1=S)Nc1ccc(O)cc1C(=O)O | -2.0% | 0.0% | ? | nt | -1.5%
COc1ccccc1CCNC(=O)C1CCC(=O)N(C2CCCCCC2)C1 (stereo not given) | 0.0% | -0.4% | 1.1% | nt | -2.9%
CN1CCc2nc(NC(=O)c3cccc(OC(F)F)c3)sc2C1 | 21.7% | ? | 10.7µM* | 16.0% | 24.2%
CC(C)C(=O)Nc1cccc(C(=O)Nc2ccc(S(=O)(=O)N3CCOCC3)cc2)c1 | 0.1% | -0.7% | -0.5% | nt | -4.5%
O=C(NCCc1ccc(Cl)cc1)C(=O)NCC(c1cccs1)S(=O)(=O)c1ccccc1 (stereo not given) | nt | nt | 3.8% | nt | nt
C=CCn1c(Cc2ccccc2)nc2c(cnn2-c2ccccc2)c1=O | -9.2% | -7.5% | -11.1% | nt | -0.9%
CSc1cccc(NC(=O)COc2ccccc2C)c1 | 2.7% | 5.1% | 15.1µM* | 16.4% | -0.5%
Cc1c(NC(=O)c2cccs2)cccc1-c1nc2cc(Cl)ccc2o1 | nt | nt | 5.36µM* | nt | nt
COc1ccc(CCNC(=O)CN(c2cc(C)cc(C)c2)S(=O)(=O)c2c(C)noc2C)cc1OC | -3.2% | -4.5% | 2.8% | nt | -2.5%
COc1ccc2c(c1OC)C(=O)N1N=C(c3ccc(-c4ccccc4)cc3)CC21 (stereo not given) | -0.9% | 0.8% | ? | -7.2% | 3.6%
Cc1ccc(C(=O)/C=C/c2ccc(F)cc2)o1 | 10.5% | ? | 1.51µM* | 3.7% | 3.0%
Cc1c(C(=O)NCc2ccco2)sc2nc(-c3ccccc3)cn12 | ? | ? | 16.9µM* | 11.1% | ?
O=C(CSc1nc2c([nH]c3ccccc32)c(=O)n1-c1ccc(Cl)cc1)NCC1CCCO1 (stereo not given) | nt | nt | 0.3% | nt | nt
CC(C)COc1ccc(C(=O)Nc2sc3c(c2C(=O)O)CC(C)(C)OC3)cc1 | -5.0% | -13.9% | 21.3µM* | nt | -0.1%
Cc1ccc(/C=N/Nc2nc(C(C)(C)C)cs2)o1 | ? | ? | 13.5µM* | 12.6µM* | ?
Cc1cn2c(nc1=O)OC1CC2OC1CO (stereo not given) | 6.2% | -0.3% | -1.8% | nt | -0.9%
Cc1cccc(C2=N/C(=C\c3cccs3)C(=O)O2)c1 | 2.1% | 3.4% | 2.13µM* | 1.3% | -1.5%
c1ccc(-c2csc(-c3cccnc3)n2)cc1 | ? | 14.0% | 19µM* | nt | 17.0%
SMILES | Rab9 promoter act | ELG1 genotoxic | FLuc modulator | SMN2 splice up | NPC1 promoter act
Fc1ccccc1COc1ccc(C(=S)N2CCCC2)cc1 | ? | ? | 16.9µM* | nt | ?
O=C(N/N=C/c1cccc([N+](=O)[O-])c1)c1cc[n+](CCO)cc1 | 8.5% | -1.0% | 0.0% | nt | 2.0%
CC(=O)N1CCN(c2ccc(NCc3ccc(-c4cccc(Cl)c4)o3)cc2)CC1 | nt | 0.8% | nt | nt | nt
C/C(=N\NC(=O)c1csc(C)c1C)c1ccc(Cl)s1 | ? | ? | ? | -3.4% | ?
CCN1CCN(C(=O)c2cc3c(OC)c(OC)c(OC)cc3[nH]2)CC1 | 1.6% | 4.3% | -7.1% | nt | -0.1%
COc1cccc(CNC(=O)C2CCC(=O)N(CC3CCCCC3)C2)c1OC (stereo not given) | -1.7% | 0.1% | -2.5% | nt | 0.2%
O=C(COc1ccccc1)N1CCN(C(=O)c2ccc([N+](=O)[O-])cc2)CC1 | 3.16µM* | ? | 9.53µM* | nt | 3.98µM*
CCNC(=O)c1ccccc1-c1nc(-c2ccccc2Cl)no1 | 7.1% | 2.7% | 19µM* | -14.2% | 19.6%
